Test results reported in PubChem BioAssay (NCI).
About 83,000 compounds went through this panel and 20% of them were active in at least one assay; those are over-represented in the sample as a whole.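 Each cell line was grown in a 96-well plate and treated with one concentration of compound for 48 hours. Values below 10 were considered active.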 Calls of active or inactive are those of the source.

Legend:
Test in all cases: NCI-60 one-dose screen, 48 h (100 = growth as untreated, 0 = no growth, -100 = all killed)
Conditions in all cases: 10 µM unless noted
SR leukemia = test system: SR leukemia
RPMI-8226 leukemia = test system: RPMI-8226 leukemia
OVCAR-8 ovarian = test system: OVCAR-8 ovarian
OVCAR-4 ovarian = test system: OVCAR-4 ovarian
IGROV1 ovarian = test system: IGROV1 ovarian
OVCAR-3 ovarian = test system: OVCAR-3 ovarian
HS 578T breast = test system: HS 578T breast
NCI/ADR-RES ovarian = test system: NCI/ADR-RES ovarian
SK-OV-3 ovarian = test system: SK-OV-3 ovarian
OVCAR-5 ovarian = test system: OVCAR-5 ovarian

Measured: growth

COc1ccc(NC(=O)/N=c2\oc3c(OC)cccc3cc2-c2cc3ccccc3[nH]2)cc1
active: HS 578T breast 7.84%
inactive: SR leukemia 107% | RPMI-8226 leukemia 173% | OVCAR-8 ovarian 49.1% | OVCAR-4 ovarian 69.8% | IGROV1 ovarian 50% | OVCAR-3 ovarian 64.4% | NCI/ADR-RES ovarian 57.7%

Cc1cccc2cc(/C=C/C(=O)/C=C/c3ccc(Cl)cc3)c(=O)[nH]c12
active: SR leukemia 0.572% | RPMI-8226 leukemia 6.05%
inactive: OVCAR-8 ovarian 21.8% | OVCAR-4 ovarian 58% | SK-OV-3 ovarian 91.5% | OVCAR-3 ovarian 13.9% | HS 578T breast 50.9% | NCI/ADR-RES ovarian 94.8%

CCOC(=O)C(Cc1ccccc1)n1c(O)c(C=Nc2ccc(C(=O)OCCN(CC)CC)cc2)sc1=O (stereo not given)
inactive: SR leukemia 23.7% | RPMI-8226 leukemia 68% | OVCAR-8 ovarian 92.8% | OVCAR-4 ovarian 89.4% | SK-OV-3 ovarian 106% | IGROV1 ovarian 97.5% | OVCAR-3 ovarian 93% | HS 578T breast 88.1% | NCI/ADR-RES ovarian 107%

COc1ccc(C(=O)/C=C/c2cc(C(=O)c3cc(OC)c(OC)c(OC)c3)ccc2OC)cc1
active: SR leukemia 6.69%
inactive: RPMI-8226 leukemia 14.6% | OVCAR-8 ovarian 43.8% | OVCAR-5 ovarian 45% | SK-OV-3 ovarian 90% | IGROV1 ovarian 62.2% | OVCAR-3 ovarian 60.6% | HS 578T breast 62.5% | NCI/ADR-RES ovarian 26.5%

COc1cc(C2C=C(C)N=C3SC=C(C)N32)cc(OC)c1OC (stereo not given)
inactive: OVCAR-4 ovarian 12.6% | NCI/ADR-RES ovarian 19.5%
active: SR leukemia -6.27% | RPMI-8226 leukemia -26.3% | OVCAR-8 ovarian 9.1% | SK-OV-3 ovarian -5.5% | IGROV1 ovarian -49.8%

COc1cc(/C=C\c2cc(OC)c(OC)c(OC)c2)cc(N/C=C\C(=O)c2c[nH]c3ccccc23)c1OC
active: SR leukemia -36.8% | RPMI-8226 leukemia -32.8% | OVCAR-3 ovarian -93.6%
inactive: OVCAR-8 ovarian 33.8% | OVCAR-5 ovarian 35.3% | SK-OV-3 ovarian 90.1% | IGROV1 ovarian 40.5% | NCI/ADR-RES ovarian 73.5%

O=S(=O)(NCCNc1nccc(-c2c(-c3ccccc3)nc3sccn23)n1)c1ccc(O)cc1
inactive: SR leukemia 18.2% | RPMI-8226 leukemia 52.8% | OVCAR-5 ovarian 87.1% | OVCAR-4 ovarian 56.5% | SK-OV-3 ovarian 65.3% | IGROV1 ovarian 22% | OVCAR-3 ovarian 38.9% | HS 578T breast 64.6% | NCI/ADR-RES ovarian 85.5%

O=C(Nc1cccc(C(F)(F)F)c1)Nc1ccc(OCc2nnc(-c3ccccc3)o2)c(F)c1
active: SR leukemia 5.85% | RPMI-8226 leukemia 2.02%
inactive: OVCAR-8 ovarian 38.5% | OVCAR-4 ovarian 34.5% | SK-OV-3 ovarian 69.1% | IGROV1 ovarian 45.9% | OVCAR-3 ovarian 15.6% | HS 578T breast 39.2% | NCI/ADR-RES ovarian 37%

CC(C)(C)c1ccc(S(=O)(=O)Oc2ccc3c4c(c(=O)oc3c2)CCCCC4)cc1
inactive: SR leukemia 31.4% | RPMI-8226 leukemia 40.4% | OVCAR-8 ovarian 77.2% | OVCAR-5 ovarian 70% | SK-OV-3 ovarian 71.4% | IGROV1 ovarian 68.6% | OVCAR-3 ovarian 52.7% | NCI/ADR-RES ovarian 20.1%

O=[N+]([O-])c1c(S(=O)(=O)O)cc2cc(S(=O)(=O)O)ccc2c1[N+](=O)[O-]
inactive: SR leukemia 103% | RPMI-8226 leukemia 109% | OVCAR-8 ovarian 114% | OVCAR-4 ovarian 114% | SK-OV-3 ovarian 122% | IGROV1 ovarian 103% | OVCAR-3 ovarian 104% | HS 578T breast 98.7% | NCI/ADR-RES ovarian 102%

C=C1C(=O)O[C@H]2[C@H]1CC/C(COC(=O)NCCc1cccc(OC)c1)=C\CC[C@@]1(C)O[C@@H]21
inactive: RPMI-8226 leukemia 25.1% | OVCAR-8 ovarian 17.4% | OVCAR-4 ovarian 39.9% | SK-OV-3 ovarian 90.3% | HS 578T breast 57.9% | NCI/ADR-RES ovarian 80%
active: SR leukemia 0.839% | OVCAR-3 ovarian -20%

OCc1c(-c2ccccc2)nc2sccn12
inactive: SR leukemia 103% | RPMI-8226 leukemia 111% | OVCAR-5 ovarian 109% | OVCAR-4 ovarian 103% | SK-OV-3 ovarian 110% | IGROV1 ovarian 88.2% | OVCAR-3 ovarian 116% | HS 578T breast 77.7% | NCI/ADR-RES ovarian 105%

O=C(/C=C/CN1CCOCC1)Nc1cc2c(Nc3ccc(F)c(Cl)c3F)ncnc2cc1OCCOC(F)F
active: IGROV1 ovarian -11.1%
inactive: SR leukemia 60.7% | RPMI-8226 leukemia 17.8% | OVCAR-8 ovarian 49.6% | OVCAR-4 ovarian 54.7% | SK-OV-3 ovarian 11.8% | OVCAR-3 ovarian 48.9% | HS 578T breast 23.1% | NCI/ADR-RES ovarian 36.2%

CCn1cc(C(=O)O)c(=O)c2cc(F)c(N3CCN(S(=O)(=O)c4ccc(OC)c(OC)c4)CC3)cc21
inactive: SR leukemia 88.3% | RPMI-8226 leukemia 99.3% | OVCAR-8 ovarian 102% | OVCAR-4 ovarian 110% | SK-OV-3 ovarian 135% | IGROV1 ovarian 108% | OVCAR-3 ovarian 109% | NCI/ADR-RES ovarian 107%

COC(=O)C(CC(=O)c1ccc(-c2ccccc2)cc1)c1ccccc1 (stereo not given)
inactive: SR leukemia 24.2% | RPMI-8226 leukemia 88.3% | OVCAR-5 ovarian 84.1% | OVCAR-4 ovarian 71.6% | SK-OV-3 ovarian 85.2% | IGROV1 ovarian 64.7% | OVCAR-3 ovarian 10.6% | HS 578T breast 71.7% | NCI/ADR-RES ovarian 17.5%

Cc1ccc(S(=O)(=O)NCCCNc2nccc(-c3c(-c4ccccc4)nc4sccn34)n2)cc1
inactive: SR leukemia 33.9% | RPMI-8226 leukemia 25.6% | OVCAR-5 ovarian 117% | OVCAR-4 ovarian 48.4% | SK-OV-3 ovarian 57.9% | IGROV1 ovarian 35.7% | OVCAR-3 ovarian 38% | HS 578T breast 74.9% | NCI/ADR-RES ovarian 49%

COc1c(NC[C@H]2OC(O)[C@H](O)[C@@H](O)[C@@H]2O)c(=O)c1=O (stereo not given in full)
inactive: SR leukemia 119% | RPMI-8226 leukemia 101% | OVCAR-8 ovarian 101% | OVCAR-4 ovarian 84.4% | SK-OV-3 ovarian 106% | IGROV1 ovarian 120% | OVCAR-3 ovarian 113% | HS 578T breast 101% | NCI/ADR-RES ovarian 101%

O=S(=O)(NCCCNc1cc(-c2cn(-c3ccccc3)nc2-c2cccc(O)c2)ccn1)c1ccc(Br)cc1
active: SR leukemia -12.4% | RPMI-8226 leukemia 3.52% | HS 578T breast -3.87%
inactive: OVCAR-8 ovarian 19.1% | OVCAR-4 ovarian 37.4% | SK-OV-3 ovarian 20.7% | IGROV1 ovarian 22.4% | OVCAR-3 ovarian 22% | NCI/ADR-RES ovarian 16.2%

C/C(=N\NC(=O)CC#N)c1cc2cc(Cl)ccc2o1
inactive: SR leukemia 84.8% | RPMI-8226 leukemia 90.2% | OVCAR-8 ovarian 109% | OVCAR-4 ovarian 91.5% | SK-OV-3 ovarian 98.8% | IGROV1 ovarian 96.8% | OVCAR-3 ovarian 102% | HS 578T breast 14.9% | NCI/ADR-RES ovarian 110%

O=S(=O)(NCCCNc1cc(-c2cn(-c3ccccc3)nc2-c2cccc(O)c2)ccn1)c1ccc(Cl)cc1
active: SR leukemia 4.43% | RPMI-8226 leukemia 8.7% | HS 578T breast 5.52%
inactive: OVCAR-5 ovarian 37% | OVCAR-4 ovarian 34.7% | SK-OV-3 ovarian 33.1% | IGROV1 ovarian 27.5% | OVCAR-3 ovarian 26.6% | NCI/ADR-RES ovarian 23.7%

O=C(CNC1CCCCC1)Nc1ccc(-c2nc3ccccc3s2)cc1
inactive: RPMI-8226 leukemia 77.6% | OVCAR-8 ovarian 99.3% | OVCAR-4 ovarian 84.4% | SK-OV-3 ovarian 90.8% | IGROV1 ovarian 100% | OVCAR-3 ovarian 94% | HS 578T breast 84.3% | NCI/ADR-RES ovarian 89%
active: SR leukemia 9.67%

O=C(/C=C/CN1CCCCC1)Nc1cc2c(Nc3ccc(F)c(Cl)c3F)ncnc2cc1OCCOC(F)F
inactive: SR leukemia 11.5% | RPMI-8226 leukemia 12.7% | OVCAR-8 ovarian 19.5% | OVCAR-4 ovarian 12.9%
active: SK-OV-3 ovarian -6.19% | IGROV1 ovarian -9.94% | OVCAR-3 ovarian 0.43% | HS 578T breast -7.08% | NCI/ADR-RES ovarian 9.16%

CSc1nc(-c2cc3ccccc3o2)cc(-c2ccc(Cl)cc2)c1C#N
active: OVCAR-4 ovarian -57.5% | SK-OV-3 ovarian -21.3%
inactive: SR leukemia 82.6% | RPMI-8226 leukemia 26.6% | OVCAR-8 ovarian 28.7% | OVCAR-3 ovarian 37.7% | NCI/ADR-RES ovarian 64.3%

O=S(=O)(NCCCNc1cc(-c2cn(-c3ccccc3)nc2-c2cccc(O)c2)ccn1)c1ccc(C(F)(F)F)cc1
active: SR leukemia 8.04%
inactive: RPMI-8226 leukemia 15.4% | OVCAR-5 ovarian 57.8% | OVCAR-4 ovarian 45.1% | SK-OV-3 ovarian 54.8% | IGROV1 ovarian 58.9% | OVCAR-3 ovarian 49.6% | HS 578T breast 22.6% | NCI/ADR-RES ovarian 35%

CC/C(=C(\c1ccc(O)cc1)c1ccc(OCCN(C)CCN(C)C(=O)CCC(=O)c2c(C)[nH]c(/C=C3\N=C(c4ccc[nH]4)C=C3OC)c2C)cc1)c1ccccc1
inactive: SR leukemia 58.6% | OVCAR-8 ovarian 89.9% | OVCAR-5 ovarian 99.6% | SK-OV-3 ovarian 111% | IGROV1 ovarian 81.6% | OVCAR-3 ovarian 89.1% | HS 578T breast 83.6% | NCI/ADR-RES ovarian 79.8%

Nc1c(C(=O)Nc2ccccc2)sc2nc3c(cc12)CCC3
inactive: SR leukemia 39.6% | RPMI-8226 leukemia 83.4% | OVCAR-5 ovarian 99.4% | OVCAR-4 ovarian 78.9% | SK-OV-3 ovarian 95.5% | IGROV1 ovarian 90.2% | HS 578T breast 92.8% | NCI/ADR-RES ovarian 66.6%

Nc1c(C(=O)Nc2c(Cl)cccc2Cl)sc2nc3c(cc12)CCCCC3
inactive: SR leukemia 16.7% | OVCAR-8 ovarian 51.8% | OVCAR-5 ovarian 79.8% | SK-OV-3 ovarian 56.6% | IGROV1 ovarian 73% | OVCAR-3 ovarian 52.8% | HS 578T breast 59% | NCI/ADR-RES ovarian 53.5%

Cc1cccc(NC(=O)c2sc3nc4c(cc3c2N)CCCC4)c1
inactive: SR leukemia 17.3% | RPMI-8226 leukemia 12.7% | OVCAR-5 ovarian 64.9% | OVCAR-4 ovarian 71.7% | SK-OV-3 ovarian 44% | IGROV1 ovarian 54.6% | HS 578T breast 59.5% | NCI/ADR-RES ovarian 11.1%

c1cncc(CNc2ccccc2-c2nnc(Nc3ccc4c(c3)OCCO4)o2)c1
active: SK-OV-3 ovarian -4.48% | OVCAR-3 ovarian -50.3% | NCI/ADR-RES ovarian 6.09%
inactive: SR leukemia 14.1% | OVCAR-8 ovarian 27.1% | OVCAR-5 ovarian 43.9% | OVCAR-4 ovarian 44% | IGROV1 ovarian 40.9% | HS 578T breast 77.9%

Cc1oc2nc[nH]c(=O)c2c1C(=O)/C=C/c1ccc(Cl)cc1
inactive: OVCAR-5 ovarian 34.5% | OVCAR-4 ovarian 29.8% | IGROV1 ovarian 38.9% | HS 578T breast 60.5% | NCI/ADR-RES ovarian 10.4%
active: SR leukemia -30.6% | RPMI-8226 leukemia -14.1% | OVCAR-3 ovarian 4.32%
